Tau fibril FP = inhibitors of human tau fibril formation; P10636; AID 1468; Potency, µM (titrated, usually from 57.7 µM), inactives show top-dose activity, negative = inhibition, hits mostly inhibitors; actives 0.39% (n = 280,000); K18 P301L tau heparin fibrillization, Alexa594 FP, 6 h; also: nearly all actives have a fitted effect of over 55% in size
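Steps: dispense K18 P301L tau (15 uM plus 0.24 uM Alexa 594 tracer, final) in pH 7 sodium acetate; add compound; add heparin (20 uM final); incubate 6 hr, 37 C; add ThT (30 uM final); after 1 hr ambient, read FP.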
Tau fibril ThT = inhibitors of human tau fibril formation, thioflavin T binding; actives 2.1% (n = 270,000); AID 1460; recombinant tau K18 P301L, heparin-induced fibrillization, ThT fluorescence; Potency, µM (titrated, usually from 57.4 µM), for inactives: top-dose activity, negative = inhibition, actives largely listed as inhibitors; also: nearly all actives have a fitted effect of over 55% in size
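Heparin-induced fibrillization of the P301L-mutant K18 repeat-domain fragment of human tau was followed by ThT binding in quantitative high-throughput format.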
NPSR antag = antagonists of human neuropeptide S receptor cAMP signaling; Q6W5P4; CHO-NPSR cells, cAMP TR-FRET, antagonist mode; Potency, µM (doses to about 38.3 µM), without a hit: at the top dose activity change, negative = inhibition, actives largely listed as inhibitors; actives 1% (n = 220,000); AID 1461; also: nearly all actives have a fitted effect of over 50% in size
Target sequence (Q6W5P4 whole entry, looked up): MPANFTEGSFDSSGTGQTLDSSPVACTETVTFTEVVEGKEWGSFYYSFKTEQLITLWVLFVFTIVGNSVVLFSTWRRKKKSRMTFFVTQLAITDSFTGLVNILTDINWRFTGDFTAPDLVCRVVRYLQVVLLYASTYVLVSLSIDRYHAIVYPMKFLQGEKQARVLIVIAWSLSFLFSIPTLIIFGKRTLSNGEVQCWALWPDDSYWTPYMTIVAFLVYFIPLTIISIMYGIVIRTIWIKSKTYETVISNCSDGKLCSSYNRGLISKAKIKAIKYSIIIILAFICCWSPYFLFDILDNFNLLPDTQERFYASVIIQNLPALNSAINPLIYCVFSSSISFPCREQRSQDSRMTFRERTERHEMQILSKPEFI
ALDH1A1 inh = inhibitors of human aldehyde dehydrogenase 1A1; P00352; Purified ALDH1A1, NADH fluorescence, propionaldehyde substrate; Potency, µM (series often up to 75.3 µM), without a hit: at the highest dose activity, negative = inhibition, actives largely listed as inhibitors; actives 7.3% (n = 220,000); active = well fitted inhibition curve with a large enough effect, not every such curve was filed as active; inconclusive = small, poorly fitted or top-dose-only effect, or another doubt; inactive = no such curve, though single readings can be large or run the other way;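 also: plate controls were no enzyme wells and a reference inhibitor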
HPGD block = HPGD (human) dehydrogenase inhibition; P15428; purified HPGD, NADH fluorescence kinetic, PGE2 substrate; Potency, µM, inactives show at the highest dose activity change, negative = inhibition, most hits filed as inhibitors; actives 4.3% (n = 150,000); AID 894; active = well fitted inhibition curve with a large enough effect, not every such curve was filed as active; inconclusive = small, poorly fitted or top-dose-only effect, or another doubt; inactive = no such curve, though single readings can be large or run the other way
Target sequence (P15428 whole entry, looked up): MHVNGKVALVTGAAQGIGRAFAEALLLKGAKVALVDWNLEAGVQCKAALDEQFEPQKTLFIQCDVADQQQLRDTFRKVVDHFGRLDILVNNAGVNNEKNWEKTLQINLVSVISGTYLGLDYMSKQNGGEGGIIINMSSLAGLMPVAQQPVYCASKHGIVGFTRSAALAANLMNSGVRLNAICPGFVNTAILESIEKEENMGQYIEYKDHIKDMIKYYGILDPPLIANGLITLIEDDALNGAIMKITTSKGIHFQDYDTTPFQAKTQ
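NADH formation kinetics: reaction with 30 uM PGE2 and 1 mM NAD+ (final), 20 nM enzyme, Tris-HCl pH 8 with Tween 20, after 15 min compound preincubation at room temperature. Fluorescence change, last versus first of five reads.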
Tau fluor counter = counter-screen for tau fibril formation inhibitors. tau K18 P301L (four-repeat tau fragment) Alexa594 fluorescence, heparin fibrillization. Potency, µM (doses to about 57.7 µM), for the others: at the top dose activity change, negative = decrease. actives 0.93% (n = 280,000); also: nearly all actives have a fitted effect of over 55% in size
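Human K18 P301L tau (15 uM unlabeled plus 0.24 uM Alexa 594-labeled, final) in 100 mM sodium acetate pH 7 was mixed with compound and 20 uM heparin and incubated 6 hr at 37 C.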
Numbers without * were called inactive; ? = inconclusive; . = no result given; [ ] = remark or other dose. An excerpt weighted towards active compounds, which were near 9.5% of everything screened. Unless noted, calls follow the shape of the dose curve; as a rule, active = well fitted curve in the direction sought with a large enough effect; inconclusive = small, poorly fitted or top-dose-only effect, or another doubt; inactive = no such curve, though single readings can be large; an effect the other way counts as inactive or inconclusive. Unless noted, % is scaled to controls: 0 for no effect and ±100 for the full control effect; potency is read from the fitted curve at half-maximal effect.

SMILES | Tau fibril FP | Tau fibril ThT | NPSR antag | ALDH1A1 inh | HPGD block | Tau fluor counter
COc1ccc(NS(=O)(=O)c2ccc3[nH]c(=O)ccc3c2)cc1OC | -18% | ? | . | . | . | 8.9µM*[quencher]
O=C(O)c1ccc(SSc2ccc(C(=O)O)cn2)nc1 | . | . | . | ? | 4µM* | .
Cc1ccccc1NC(=S)NCCc1c[nH]c2ccccc12 | 6% | -13% | -12% | -1% | -8% | -22%
O=C(N/N=C/c1ccc(O)c([N+](=O)[O-])c1)C1CC1(c1ccccc1)c1ccccc1 (stereo not given) | 7% | 14µM* | ? | 2% | . | ?
Cc1c(C(=O)NCC2COc3ccccc3O2)oc2ccc(S(=O)(=O)N3CCOCC3)cc12 (stereo not given) | 6% | -10% | ? | -12% | -26% | -14%
COc1ccc(-c2nn(-c3ccccc3)cc2CNC(=O)c2cccc([N+](=O)[O-])c2)cc1 | 12% | 12% | -15% | -6% | -12% | 10%
CC(C)=CCC/C(C)=C/CO/N=C1/C[C@@H](O)[C@@H](O)[C@@H]2[C@@H]3C(=O)N(C[C@@H]4CCCO4)C(=O)[C@H]3CC[C@H]12 | 3%[11.6 µM] | -5%[11.5 µM] | . | -4%[13.5 µM] | . | -5%[11.6 µM]
Cc1nonc1C1CCCN1Cc1cn[nH]c1-c1ccc(-c2ccccc2)cc1 (stereo not given) | -14% | -6% | ? | 7.1µM* | . | -30%
Cc1c(O)ccc(/C(Cc2ccc3ccccc3n2)=N\O)c1O | 3% | -12% | -16%[46.1 µM] | ? | -24% | -23%
CCOc1ccc(/C=C2/C(=N)N3OC(C)=CC3=NC2=O)cc1OC | -3% | ? | -11% | ? | . | -7%
CC(C)(C)c1csc(NC(=O)c2ccc(Cl)s2)n1 | -1% | -18% | ? | -14% | -24% | -22%
CSc1cccc(NC(=O)/C=C/c2cccc(Cl)c2)c1 | ? | 19% | -31% | ? | -15% | 13µM*[quencher]
O=C(/C=C/c1ccccc1Cl)NCCc1ccccc1 | -11% | -22% | 0%[46.1 µM] | -7% | 16µM* | -27%
CCN(CC)CCCNC(=O)Cc1csc2nc(-c3ccc(Cl)cc3)cn12 | 9% | -11% | . | . | . | -29%
COc1ccccc1NC(=O)CCC(=O)c1ccc(-c2ccccc2)cc1 | 9% | ? | -21% | -7% | 18µM* | -22%
CC(C)CCN1CCN(C2CCN(c3ccccc3)CC2)CC1CCO (stereo not given) | -7% | ? | -3% | 4% | . | -20%
Cc1ccc(S(=O)(=O)N2CCOCC2)cc1NC(=O)COC(=O)CSc1ccc(Br)cc1C | -8% | -14% | -6%[46.1 µM] | 0% | -11% | ?
Cc1ccc(-c2nc(=S)c3c(n2Cc2ccco2)CCCC3)cc1 | -1% | -4% | 10%[46.1 µM] | 13µM* | -23% | -7%
Cc1ccc(N=C2NC(=O)/C(=C\c3ccco3)S2)cc1 | 6% | ? | -18% | -11% | ? | -27%
COc1ccc(NC(=O)/C(C#N)=C\c2cc(C)n(-c3ccc(Oc4ccc([N+](=O)[O-])cn4)cc3)c2C)cc1 | 5% | ? | -3%[46.1 µM] | -8% | 28µM* | -25%
COc1ccc(Br)cc1C1Sc2ccccc2NC2=C1C(=O)c1ccccc12 (stereo not given) | -16% | ? | . | . | . | ?
CCOC(=O)Cn1ccc(-c2ccccc2)c(C#N)c1=O | 1% | 4% | 20% | ? | . | 7%
COc1ccc(CNCc2cn(-c3cccc(F)c3)nc2-c2ccc(C)o2)cc1 | 0% | ? | ? | ? | . | -23%
O=C(Nc1ccc(Br)c(C(F)(F)F)c1)c1ccc(C(F)(F)F)cc1 | 22µM* | . | ? | . | . | -28%
Cc1ccccc1N1CCN(Cc2nc(Cc3ccccc3)no2)CC1 | 3% | -11% | -3% | -5% | . | -6%
SMILES | Tau fibril FP | Tau fibril ThT | NPSR antag | ALDH1A1 inh | HPGD block | Tau fluor counter
Nc1nc(-c2cccc(NS(=O)(=O)c3ccccc3)c2)cs1 | -1% | -4% | -21%[46.1 µM] | 7.9µM* | 11µM* | -2%
O=C(CSc1nc2cccnc2n1Cc1ccccc1)NCc1ccco1 | 2% | -9% | -4%[46.1 µM] | 25µM* | 32µM* | -7%
CCOC(=O)c1sc(NC(=O)c2cc(-c3ccccc3C)nc3ccccc23)c(C#N)c1C | -7% | ? | -20%[46.1 µM] | 8.9µM* | 16µM* | ?
CCC(=O)Nc1ccc(C(=O)NNC(=O)Cc2ccccc2)cc1 | 6% | 3% | -4%[46.1 µM] | 9% | 3% | 8%
CC(C)(C)C(=O)Nc1ccccc1C(=O)OCc1cc(=O)n2ccsc2n1 | -1% | 10% | . | . | . | 5%
COc1cc2ncnc(Nc3ccc(F)c(Cl)c3)c2cc1OCCCN1CCOCC1 | 40µM* | ? | . | 0% | -12% | ?
COc1cccc(NC(=O)Nc2nnc(N3C(C)CCCC3C)s2)c1 (stereo not given) | ? | ? | -53% | . | . | 10µM*[quencher]
c1ccc2sc(SCSc3nc4ccccc4s3)nc2c1 | -1% | -12% | 16% | -15%[13.5 µM] | -29% | -18%
C/C(=N/NC(=O)CSc1nc2ccccc2n1C)c1ccc(O)cc1 | 3% | ? | -11% | 13µM* | . | -16%
Cc1c(NC(=O)c2ccc(OC(C)C)cc2)cccc1-c1nc2ncccc2o1 | 11% | ? | . | . | . | -23%
CCCCc1cc2c(cn1)=C(OC(=O)c1cnc3ccccc3n1)C(C)(OC(=O)CC)C(=O)C=2 (stereo not given) | -6%[11.6 µM] | ? | -7% | 3.2µM* | -8% | -7%[11.6 µM]
N#C/C(=C\c1ccc(N2CCOCC2)o1)C(=O)Nc1ccc(O)cc1 | -2% | 14µM* | -34% | 20µM* | . | -22%
COc1cc(N=c2ssnc2Cl)c(OC)cc1Cl | ? | 10µM* | -15%[46.1 µM] | 1.6µM* | 3.5µM* | -29%
CN(Cc1ccccc1)S(=O)(=O)c1ccc(Cl)nc1 | 3% | 2% | -17%[46.1 µM] | 22µM* | -22% | -5%
Cc1nn(C)c(Sc2ccccc2N)c1[N+](=O)[O-] | ? | 32µM* | 1% | 4µM* | . | -18%
Cc1ccc(-n2ncc3c(NCc4ccco4)ncnc32)c(C)c1 | -6% | -7% | -3%[46.1 µM] | -2% | 3.5µM* | -2%
N#C/C(=C/c1ccc(-c2ccc(C(=O)O)c(Cl)c2)o1)C(=O)NCC1CCCO1 (stereo not given) | 5% | -9% | -29% | ? | -19% | 0%

Source: PubChem BioAssay (National Center for Advancing Translational Sciences (NCATS))
